Z-score data for 107 sequences are collected here from PubChem BioAssay AID1508600 (Functional Genomics Laboratory (NCATS/FGL), 2020).

In all, about 53,000 sequences went through this assay and about 3,700 (7%) were called active. The full list was thinned out, with actives kept by preference. Values without a mark were called inactive.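 Rule for the calls: active = gene knockdowns whose robust z-score for IL-1 alpha signal is at least 2 or at most -2, so actives lie on both sides; inactive = the rest.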

A short description of this assay: Components of the Cytosolic LPS Sensing Pathway: Gene Identification via Genome-wide siRNA Screen. The note with it: RAW264.7 macrophages, IL-1a HTRF, actives lie on both sides, screened at 100 nM (by protocol), cells primed 5 h with Pam3CSK4 first. The text has this: Non-canonical inflammasome activation by cytosolic LPS is a critical component of the host response to Gram-negative bacterial infection, however we lack a comprehensive understanding of the cellular processes that control this pathway. Here we describe a genome-wide siRNA screen to identify genes regulating the mouse macrophage IL-1 alpha response to cytosolic LPS.
RAW264.7 cells were maintained in complete DMEM media, comprising DMEM with 4.5 g/L glucose, 10% FBS (Gemini Bio-Products, West Sacramento, CA), 2 mM Glutamine (Lonza) and 20 mM HEPES (Lonza), hereafter complete DMEM.
The RNAi screen was conducted in 384-well format using the Ambion Silencer Mouse Genome siRNA Library (#4391425), which consists of three unique, nonoverlapping, nonpooled siRNAs for each of 17,000 gene targets. siRNA reagents ([…]) were stamped into 384-well white flat-bottom microplates (Corning, 3570) using a Velocity11 VPrep liquid handling system (Agilent) integrated into a BioCel robotic platform (Agilent) in columns 1-22, leaving columns 23-24 empty for negative (Ambion, Negative control #1) and positive (mouse Casp4) controls, respectively. The median value of each plate's negative control column was used to normalize sample wells, and the positive control was used to assess transfection efficiency and assay performance.
Lipofectamine RNAiMAX Transfection Reagent ([…]; Invitrogen) was added in […] serum-free, antibiotic-free media to plate wells using a Thermo Scientific Matrix WellMate and Microplate Stacker. Plates were incubated for 45 min at room temperature to allow for the sufficient formation of siRNA-lipid complexes. Cells were seeded at a density of 1x10^4 cells per well in 20 microL media containing 20% (vol/vol) FBS without antibiotics. The final concentration of siRNA in each well was 100 nM. Cells were cultured for 48h at 37 degrees C in 5% CO2 before addition of […] of TLR ligand Pam3CSK4 for 5 hours. The medium was then removed, replaced with […] growth media and cell were transfected with […] of LipidA and TransIT-TKO (Mirus) for 24 hour. At the end of the LipidA treatment, […] of supernatant was transferred to a 384 Greiner Bio-one non-binding low volume plate and […] of IL-1a HTRF reagent (Cisbio, 62MIL1APEH) was added and incubated at room temperature overnight. The plates were read on an EnVision plate reader (PerkinElmer). Cell viability was measured by adding 20ul Cell Titer Glo to the original plate and running a luminescence read on the EnVision. The quantified IL-1a signal for each siRNA gene-targeted well was divided by the median of the negative control wells and multiplied by 100 to achieve a negative control normalized value for each well/siRNA. This normalized value was then used to generate a robust z-score by first taking the log of each value and then by subtracting the median and dividing by the […].
On the technique in general: Time-resolved FRET reads energy transfer from a long-lived donor to a nearby acceptor.
In the case of GGUGAUUUAUUCAGUUCAATT against Lmbrd2, the z-score was -1.13.

In the case of GGUCAAGCAAGUGUUGGUUTT against Gart, the z-score was -0.0147. Take GUUUUUCAUACAGUAGUAGTT against Vmn1r27: the z-score was 0.42.

As for GGAUGUACAUUCUACCUAUTT against Bap1, the z-score is -0.239.

Turning to GGCCAUGUUCCACACAUUATT against Grm1, the z-score is 1.49. With CCUAUUACUCAAACACAGATT against Arl5b the figure was -0.257; with GGAGGUGAACAGAUCUCACTT against Fubp1, 0.391; with CCUUCUUAUUGCUUAACCCTT against Scd3, 0.279. Next, CCAGUCAAAUAUCCAUUAGTT against Scgb2b26: -2.28 (active); “GGAACUACUACUCACCUAUTT against Trhr”: -0.776; GCCGUCUUUACAUUCCUGATT against Olfr605: 0.8. Next, GGACAUUCUCAAAUCUUGATT against Praf2: 0.244.

With GGUUAUUUUGGCUAUAAGATT against Traf3, the z-score is -4 (active).

Take GAUUUCUAUACAGCCUAUCTT against Olfr799: the z-score is 0.312. With GGAGGAGCUGGAGAAAACATT against Psd4 the figure was -0.43; with GGCCUGUAGUCAAUGGAAATT against Magi2, -0.382.

On to UUCAAAUAAACUCUCUGCUTT against Krtap31-2, for which the z-score is 0.802. With GCGCAGAGAUUACCUUAAGTT against Gtf3a the figure was -0.543; with GGAUGAUGAAUUCACACACTT against Calr, 3.18 (active). Next, GGCCUAAGCAAGUUGCGCATT against Fbxl8: 1.5.

In the case of GGUACUGUCGGUAUCCCACTT against Gcc1, the z-score is -1.62.

Regarding CGUGGUAGACACUGUGGUATT against Plin1, the z-score was 1.61. With GGUGCUACAAGUGUACUGATT against Zswim2 the figure was -2.14 (active); with GGUCAGUAUCAGAAUGAUCTT against Rft1, -0.831. With CAUGAUAGCGAUAGCAAUCTT against Olfr507 the figure was 0.0127; with GGAAAAGAAGACAUUUCUCTT against Osbpl8, -0.565. Next, GGAACAUUUUGGAAAUGACTT against Fbxo25: -0.625; CACAGAACAUCAUCUCCCATT against Olfr887: -2.79 (active); CGAACCAUAGCUAGCUCCATT against Klhdc8b: -0.869. As to GGACCAAGCUGUUAUUAACTT against Dhodh, the z-score was 0.46. Next, GGCAGUAAGAACUACUAAATT against Ric1: 2.65 (active); CGUGGAGUAAGGAGAAUAUTT against Ints7: 0.364; CGAGUUCAAACCGUCCUCUTT against Sdhc: 0.105. With CCGAAGACUAGCUAAUUUUTT against Sult1c1 the figure was 1.17.

In the case of GCACCUCUACACUUUAGAUTT against Rack1, the z-score is -0.0792.

As for GGUCUUGCUAUUUGUGAUATT against Olfr1294, the z-score was 0.617.

With GGAGUCCUAGAACACACAGTT against Snap29, the z-score was -1.79. With GGUAUUGUGAAACGUACACTT against Ky the figure was 0.914; with GGACUAUUUGCUGAUGGACTT against Trpc6, 2.74 (active). As for CUACAGUGGCAAUAAUAUUTT against Rpl30, the z-score was 0.425. With GGCUGAAGAUCACCAAGAATT against Neurl1a the figure was -0.869. Next, GGACUUUGAGAAAGCAUUCTT against Pck1: -2.03 (active); GGAACUUGGAAUUUAGUUGTT against Pla2g4b: 1.43; GAUUAAUAGUGGUUUCUGATT against Olfr1219: -0.219. With GGGACAAUUCAGGAUGGAGTT against Ift88 the figure was 0.0559; with GUCCAGAGUGACCACAUUUTT against Pemt, -0.471. As for GCAGUGAACCGUAUUGGACTT against Ncam1, the z-score was 0.406. Take GCUUUGUUGCCCUACUACCTT against Pacrg: the z-score is -2.26 (active).

On to GGAAACAGAUUUAAAGUGATT against Efcc1, for which the z-score is 1.03.

As to GCACAUACAGCUUAACAAATT against Nktr, the z-score is 1.27. With GCCAACGAAAAAUGACCUCTT against Wnt2 the figure was -0.046. With GGUCUUCAGCCCAAGAAAUTT against Dsg2 the figure was 0.127; with CCUCUACGAUGACUGGAUGTT against Sh3bp1, 0.227; with CCAUCAUGACGGUUCCCUATT against Mrgpra5, -1.43. With GCGAAGUCAUCAAAUUUUCTT against Abcb11 the figure was 0.622. Consider GAAUCAGCUGUUCUCUCACTT against Tm2d3, for which the z-score is 2.25 (active). Next, GGCCCUUGUUUAAAGCCAUTT against Asns: 0.0954. Next, GGUUCUGAUAGCUCAAGAGTT against Polr2b: -1.96. With CGGUGAUCGUCAUUUUAUUTT against Ap4m1 the figure was 2.47 (active); with GGUGCUCAAUAAAUGUAAATT against Cd151, -1.26.

For the sequence GCCACACGACAUGUGAUUCTT against C2cd4c, the z-score is -0.0403.

As to CCUCUUCUUGUUUCAAGGGTT against Piezo2, the z-score was 0.062.

As to GGAAAAGUUAGCGUGUAAUTT against Prkcz, the z-score is -1.66. Next, GGUUGAAGGAGUGUUUUAUTT against Rtcb: 2.09 (active); GGAUCUGACAAGGUACAAGTT against Acsm5: 0.145. Regarding CGCCUUCAUAAUGUAGUUGTT against Defb37, the z-score was 0.601. For GGUAGAAAAGCUUCUGAAATT against Ap1g1, the z-score is 0.349. Next, GGAUGAAGACCCAUAUGUGTT against Ap1b1: -0.287. As to GGUUUCAAGAAAGAUAUGATT against Cntnap5b, the z-score is -0.891. With GCCAGUGUUGGUUAUAAAATT against Isg15 the figure was 0.673; with “CGAGAGUGAUGCGCAUUUCTT against Sf3b5”, -3.04 (active). With GGAAAGAAAAACGUAGGCGTT against 4933402J07Rik the figure was -1.16; with GGGUGUUCCAGAAGUAUCUTT against Lars2, -1.76; with GGCUGGACAGGAUUAUCCATT against Tmem185b, -0.904. With GCUUUUUUAUGCAUUCCAATT against Rock1 the figure was 0.575; with GGAAUCAGCUAAUGAUUUCTT against Tyw1, 0.819; with GCCUGAUGUUGUUUCCAAATT against Lias, 2.67 (active).

With GGGACCUUUUCAGGACCUUTT against Ucp2, the z-score is -0.954. For GGUGAAGAAAGCACUGUUUTT against Olfr980, the z-score was 0.0649. With GGAACAAGUAAAAUUCGUCTT against Tssk2 the figure was 1.71. Next, CCAGAUCAUCGUGCAGAAUTT against E4f1: 0.557; CCUGUGAAGUAUAACAUCGTT against Fam234b: -0.722; GGGCGGUUCAAAAGGUCAGTT against Cacnb1: 2.27 (active). Regarding CCAAAAAAUCCUAUACUCUTT against Cdh8, the z-score was 1.42. Next, GCCUCAAUUCCUCUACGCUTT against Sytl1: -1.34; ACAAGAUUGGGAUCAUCUATT against Rpl23a: 0.521; GGAGAAUAUGUCGUCAUGATT against Gabra3: -1.09. With GCAGUGCGAUUGCUUACAGTT against Tube1 the figure was 1.07. Next, CCCAUCCAAGAUUUGAUUUTT against 2310002L09Rik: 1.89. For the sequence GGUCUGGAUGCUUUAGAAUTT against Fam114a1, the z-score is -0.373. As to GCCCUACCUUGAAUCCCAUTT against Olfr532, the z-score was -1.75. Turning to CCAUUCUCCUCAGAUACUCTT against Slc25a17, the z-score is -1.38. With “GGAACCAGUUUAAAUGAUUTT against Marchf7” the figure was 0.04; with GGAAACAACAACUGUCACATT against Defb40, -2.13 (active); with GCUACAAAGAGUAAAACUGTT against Zfp251, 1.01. Next, GGACCUGAACACAGCUACUTT against Stoml1: 1.04. With GGAUCCAGAUACUCCCAAGTT against Camp the figure was -1.08; with AUCGUGUUUGCUGUAUUUGTT against Olfr1258, 0.33. In the case of GGUUUGUGGAUGACAACGGTT against Mtf1, the z-score is 0.216.

GGAAAGAUGUCAAAGAAAUTT against Gnat2: the z-score was -1.14. Take GGGCAUGUGAUAGAACAAUTT against Stoml1: the z-score was -0.701. Consider CGACCAUUCCUUUGAGUUATT against Atl1, for which the z-score is 3.09 (active). For the sequence GGUGCUUGAUUUUGUGCAGTT against Psmd13, the z-score was -0.00516. Next, GGCAGAGAAAAGGACCUUUTT against Mcts2: -1.32; CCUAGAUUCUCCAAACUAATT against D630029K05Rik: -0.238; GGCCGACCUUUCUAUCAAUTT against Rasip1: -0.0174. For the sequence GGGUGACCUUUCCAGAUGATT against Cldn13, the z-score is -0.846.
